From PubChem BioAssay (EPA / NIEHS) come the findings set out here.

A short description of assay [1]: ATG_TCF_b_cat_CIS: Attagene CIS-FACTORIAL HepG2 Assay for human T-Cell-Factor with beta-catenin (TCF/b-cat) (AID 2282965). The note with it: HepG2 TCF/beta-catenin cis-reporter transcription, actives raise or lower the signal. Summed up:
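Measured: reporter mRNA in HepG2 transiently transfected with cis-promoter reporter units, 24 h after chemical addition. Fitting was bidirectional, DMSO as negative control.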

A short description of assay [2]: ATG_TAL_CIS: Attagene CIS-FACTORIAL HepG2 Assay for human TAL Basal Promoter (AID 2282966).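 Further: background control endpoint measuring basal TAL promoter reporter mRNA not a specific factor.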 The note with it: HepG2 Attagene cis-factorial TAL promoter reporter; actives raise or lower the signal. Summed up: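 HepG2, transient MRTU transfection, 24 h compound exposure; RNA → oligo(dT) RT → PCR → 6-FAM primer extension → HpaI digest → CE fluorescence. Bidirectional curve fit vs DMSO. Background-control readout.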

Assay [3] can be described thus: ATG_TGFb_CIS: Attagene CIS-FACTORIAL HepG2 Assay for human Transforming Growth Factor (TGF) (AID 2282967). The note with it: HepG2 Attagene CIS TGFb reporter, mRNA transcription; actives raise or lower the signal. Summed up:
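Cells were dosed for 24 hours, after which total RNA was reverse-transcribed and reporter sequences amplified, labeled and sized by capillary electrophoresis. Activity was fitted in both directions against DMSO.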

Assay [4] is described as follows: ATG_VDRE_CIS: Attagene CIS-FACTORIAL HepG2 Assay for human Vitamin D Receptor Element (VDRE) (AID 2282968). The settings on record: HepG2 VDRE cis-reporter transcription, actives raise or lower the signal. Summed up: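 Readout is VDRE-driven reporter mRNA reflecting endogenous factor activity in human HepG2 cells, sampled 24 h post-dose. Quantification used labelled RT-PCR products separated by capillary electrophoresis; bidirectional analysis relative to DMSO.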

The target of assay [5] is Estrogen receptor (Homo sapiens) (UniProt P03372). Kind of assay: ATG_ERa_TRANS: Attagene TRANS-FACTORIAL HepG2 Assay for human Estrogen Receptor alpha (ERa) (AID 2282970; active means hit-call score of the fitted dose curve at least 0.9, where 1 is the maximum). The settings on record: HepG2 Attagene TRANS ERa GAL4 reporter, mRNA. Summed up: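 Reporter mRNA induction after 24 hours, detected by fluorescent RT-PCR and capillary electrophoresis, gives the read-out. Cells are HepG2 transiently transfected with GAL4-UAS reporter transcription units responding to chimeric NR-Gal4. Activity is taken as gain of signal over DMSO baseline.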
Sequence of Estrogen receptor (Homo sapiens) (P03372 whole entry, looked up, the tested form may be a part): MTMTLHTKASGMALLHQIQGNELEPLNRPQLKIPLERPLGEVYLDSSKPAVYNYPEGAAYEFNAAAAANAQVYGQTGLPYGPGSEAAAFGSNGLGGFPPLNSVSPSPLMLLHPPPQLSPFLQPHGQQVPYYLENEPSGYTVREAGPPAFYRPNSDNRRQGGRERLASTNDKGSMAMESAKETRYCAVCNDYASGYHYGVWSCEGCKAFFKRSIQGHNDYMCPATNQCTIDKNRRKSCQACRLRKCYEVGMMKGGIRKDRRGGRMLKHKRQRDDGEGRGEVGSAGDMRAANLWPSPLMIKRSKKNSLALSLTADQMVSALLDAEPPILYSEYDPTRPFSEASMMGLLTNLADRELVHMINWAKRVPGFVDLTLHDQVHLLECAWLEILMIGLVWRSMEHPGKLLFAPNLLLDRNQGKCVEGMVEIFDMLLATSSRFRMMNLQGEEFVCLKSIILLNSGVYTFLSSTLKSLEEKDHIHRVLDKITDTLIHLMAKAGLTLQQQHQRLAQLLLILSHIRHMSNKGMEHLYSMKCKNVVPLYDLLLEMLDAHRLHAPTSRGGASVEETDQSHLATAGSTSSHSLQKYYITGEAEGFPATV

Assay [6] concerns the target Steroid hormone receptor ERR1 (Homo sapiens) (UniProt P11474). Kind of assay: ATG_ERRa_TRANS: Attagene TRANS-FACTORIAL HepG2 Assay for human Estrogen-Related Receptor alpha (ERRa) (AID 2282971; active means hit-call score of the fitted dose curve at least 0.9, where 1 is the maximum). The settings on record: HepG2 Attagene TRANS reporter, ERRa transactivation. In a few lines: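 Transfected HepG2, 24 h dosing, ERRa-Gal4 chimera driving GAL4-UAS reporter. Readout: reporter mRNA via RT-PCR plus capillary electrophoresis (fluorescence). Positive direction vs DMSO control.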

The target in assay [7] is X-box-binding protein 1 (Homo sapiens) (UniProt P17861). Kind of assay: ATG_Xbp1_CIS: Attagene CIS-FACTORIAL HepG2 Assay for human X-box Binding Protein 1 (XBP1) (AID 2282972). The settings on record: HepG2 XBP1 cis-element reporter, Attagene multiplex; actives raise or lower the signal. In a few lines: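 Multiplexed cis-reporter readout in transfected HepG2 liver cells. Exposure lasted 24 hours. Activity in either direction was fitted against DMSO as negative control and baseline.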
Sequence of X-box-binding protein 1 (Homo sapiens) (P17861 whole entry, looked up): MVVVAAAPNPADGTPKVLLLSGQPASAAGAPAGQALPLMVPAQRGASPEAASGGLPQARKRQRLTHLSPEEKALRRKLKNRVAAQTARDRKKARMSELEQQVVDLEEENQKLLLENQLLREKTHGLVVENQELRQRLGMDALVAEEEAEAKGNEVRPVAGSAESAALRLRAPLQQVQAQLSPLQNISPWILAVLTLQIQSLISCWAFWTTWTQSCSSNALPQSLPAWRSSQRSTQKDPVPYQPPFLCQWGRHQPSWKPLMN

Assay [8] can be described thus: ATG_GAL4_TRANS: Attagene TRANS-FACTORIAL HepG2 Assay for GAL4 (Internal Marker) (AID 2282976; active means hit-call score of the fitted dose curve at least 0.9, where 1 is the maximum). The note with it: HepG2 Attagene TRANS GAL4 internal marker reporter. In a few lines:
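RT-PCR/capillary electrophoresis readout of reporter mRNA. HepG2, transient MRTU transfection (GAL4-UAS reporters), 24 h compound exposure. Background-control endpoint, positive direction vs DMSO baseline.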

The target in assay [9] is Nuclear receptor subfamily 1 group I member 3 (Homo sapiens) (UniProt Q14994). The experiment in a line: ATG_CAR_TRANS: Attagene TRANS-FACTORIAL HepG2 Assay for human Constitutive Androstane Receptor (CAR) (AID 2282969; active means hit-call score of the fitted dose curve at least 0.9, where 1 is the maximum;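 further: activators raise reporter mRNA above DMSO so AC50 marks induction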). The note with it: HepG2 Attagene TRANS-FACTORIAL CAR reporter. In a few lines:
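Signal is reporter mRNA induction relative to DMSO, measured 24 h after dosing by RT-PCR with fluorescent primer extension and capillary electrophoresis. Human HepG2 liver cells carried transiently transfected chimeric NR-Gal4/GAL4-UAS reporter constructs.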

Assay [10] is described as follows: ATG_M_19_TRANS: Attagene TRANS-FACTORIAL HepG2 Assay for M19 Transcription Factor (Internal Marker) (AID 2282974; active means hit-call score of the fitted dose curve at least 0.9, where 1 is the maximum). The note with it: HepG2 Attagene TRANS-FACTORIAL M19 internal marker reporter. In a few lines:
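24 h chemical exposure of transiently transfected HepG2 (MRTU library). RNA → oligo(dT) RT → PCR → 6-FAM labelling → HpaI cut → CE fluorescence. Positive-direction fit vs DMSO baseline; background internal-marker readout.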

Each structure is given as a SMILES string. Results filed as inconclusive are left out. The source made the active and inactive calls. How the source made its calls, unless noted: active means hit-call score of the fitted dose curve at least 0.9, where 1 is the maximum; inactive means score below 0.9.

Sequence of Steroid hormone receptor ERR1 (Homo sapiens) (P11474 whole entry, looked up, the tested form may be a part): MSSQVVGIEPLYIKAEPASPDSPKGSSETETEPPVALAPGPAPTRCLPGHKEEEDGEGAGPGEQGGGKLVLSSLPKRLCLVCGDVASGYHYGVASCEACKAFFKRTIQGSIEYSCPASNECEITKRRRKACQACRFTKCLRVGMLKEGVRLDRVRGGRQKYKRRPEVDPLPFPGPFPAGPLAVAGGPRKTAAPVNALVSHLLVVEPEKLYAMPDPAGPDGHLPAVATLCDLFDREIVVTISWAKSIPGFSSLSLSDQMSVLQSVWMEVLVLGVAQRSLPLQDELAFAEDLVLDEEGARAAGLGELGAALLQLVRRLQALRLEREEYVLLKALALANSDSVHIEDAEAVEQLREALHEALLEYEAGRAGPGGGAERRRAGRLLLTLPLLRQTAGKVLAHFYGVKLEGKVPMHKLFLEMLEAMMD
Sequence of Nuclear receptor subfamily 1 group I member 3 (Homo sapiens) (Q14994 whole entry, looked up, the tested form may be a part): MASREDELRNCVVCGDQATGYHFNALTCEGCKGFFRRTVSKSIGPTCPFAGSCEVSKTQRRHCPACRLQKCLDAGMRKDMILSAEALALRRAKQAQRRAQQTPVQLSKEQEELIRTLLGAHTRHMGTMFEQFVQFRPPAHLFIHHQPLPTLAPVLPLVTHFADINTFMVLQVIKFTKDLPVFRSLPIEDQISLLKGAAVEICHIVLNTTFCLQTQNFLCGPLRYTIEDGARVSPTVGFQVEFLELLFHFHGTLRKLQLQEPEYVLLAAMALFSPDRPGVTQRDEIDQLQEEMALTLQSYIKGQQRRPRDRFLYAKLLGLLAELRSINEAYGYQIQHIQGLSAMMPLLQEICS

The AC50 is the concentration at which the activity in the assay is half-maximal. `CCc1c(C(=O)NN2CCCCC2)nn(-c2ccc(Cl)cc2Cl)c1-c1ccc(Br)cc1`: the concentration at half-maximal activity (AC50) in assay [1] is 3.53 µM (active); in assay [4] it was 1.38 µM (active). In addition, the molecule was classed as inactive in [2], in [3], in assay [5], in [6] and in [7].

Take `CCOC(=O)C(C)(C)Oc1ccc(Cl)cc1`: the call in assay [1], in [2], in assay [3], in assay [4], in [5] and in [6] was inactive. Besides, the molecule was classed as inactive in assay [7] and in assay [8].

Consider `NC(=O)Cn1c(=O)cc(CCN2CCN(c3nccc4sccc34)CC2)c2ccc(F)cc21`, for which the AC50 in assay [1] is 30.9 µM (active). Also, the molecule was classed as inactive in [2], in assay [3], in assay [4], in assay [5], in assay [6] and in assay [7]. Also, the outcome in assay [8] was inactive.

In the case of `O=c1c(O)c(-c2ccc(O)c(O)c2)oc2cc(O)cc(O)c12`, the call in assay [1], in assay [2], in assay [3], in assay [4], in assay [9] and in [7] was inactive. In addition, the AC50 in assay [5] was 14.9 µM (active).

Regarding `Cc1ccc(C(C)C)c(O)c1`, the molecule was called inactive in [1], in assay [2], in assay [3], in [4], in assay [9] and in assay [7]. Also, the outcome in [8] was inactive. Also, the AC50 in [5] is 46.1 µM (active).

Regarding `CCCCCC(=O)O`, the result in [1], in assay [2], in [3], in assay [4], in assay [5] and in assay [6] was inactive. Also, in assay [7], the molecule was classed as inactive.

Consider `CCCCC(CC)COC(=O)CC(C(=O)OCC(CC)CCCC)S(=O)(=O)O` (configuration not stated), for which the result in assay [1], in assay [2], in assay [3], in assay [4], in assay [9] and in assay [5] was inactive. Besides, the result in assay [7] and in assay [8] was inactive.

Regarding `CN[C@H]1CC[C@@H](c2ccc(Cl)c(Cl)c2)c2ccc(S(N)(=O)=O)cc21`, the molecule was classed as inactive in assay [1], in assay [2], in [3], in assay [4], in assay [9] and in assay [6]. Further, the molecule was classed as inactive in [7] and in assay [8].

As to `CCNc1cccc(C)c1`, the molecule was classed as inactive in assay [1], in assay [2], in assay [3], in [4], in assay [9] and in [7].

Consider `Cc1ccc(C)c(O)c1C`, for which the molecule was classed as inactive in assay [1], in assay [2], in assay [3], in [4], in assay [9] and in assay [5]. In assay [7], the call was inactive.

Consider `COc1cc(S(=O)(=O)O)c(C)cc1N=Nc1c(O)ccc2cc(S(=O)(=O)O)ccc12`, for which the outcome in assay [1], in assay [2], in assay [3], in [4], in assay [9] and in assay [6] was inactive. The result in assay [7] and in [8] was inactive.

With `COc1cccc2c1C(=O)c1c(O)c3c(c(O)c1C2=O)C[C@@](O)(C(=O)CO)C[C@@H]3O[C@H]1C[C@H](N)[C@H](O)[C@H](C)O1`, the AC50 in [1] was 1.26 µM (active); in assay [4], 0.318 µM (active); in assay [7], 0.0821 µM (active). For the same molecule, the call in [2], in assay [3], in assay [5] and in assay [6] was inactive.

As for `Oc1ccc2c(c1)OC[C@@H](N1CCC(O)(c3ccc(F)cc3)CC1)[C@H]2O`, the molecule was classed as inactive in [1], in [2], in [9] and in assay [7]. Besides, the half-maximal activity concentration (AC50) in [3] is 64.6 µM (active); in [4], 30.1 µM (active); in assay [5], 6.61 µM (active).

`CCCCCCC(=O)OCC`: the call in assay [1], in [2], in assay [3], in assay [4], in assay [9] and in assay [7] was inactive. Besides, the AC50 in [5] is 17.6 µM (active).

As for `CCOc1ccc2c(c1)C(C)=CC(C)(C)N2`, the AC50 in assay [1] is 58.1 µM (active); in assay [3] it was 151 µM (active); in [4], 38.2 µM (active); in assay [5], 40.7 µM (active); in assay [7] it was 155 µM (active). The molecule was classed as inactive in assay [2] and in assay [9].

Turning to `NCC1(Cc2noc(=O)[nH]2)CCCCC1`, the call in [1], in assay [2], in assay [3], in assay [4], in [9] and in [7] was inactive. For the same molecule, the result in assay [8] was inactive.

Turning to `COc1cc(C=O)ccc1O`, the result in assay [1], in assay [2], in assay [3], in assay [4], in assay [9] and in assay [5] was inactive. Also, the result in [7] and in [8] was inactive.

For the molecule `CCCCc1ccc2c(n1)[C@@H](c1ccc(OC)cc1C[C@H](C)C(=O)O)[C@H](C(=O)O)[C@H]2c1ccc2c(c1)OCO2`, the outcome in [1], in assay [2], in [3], in assay [4], in [9] and in assay [7] was inactive. The result in assay [8] was inactive.

In the case of `FC(F)(F)C(F)(F)C(F)(F)C(F)(F)C(F)(F)C(F)(F)CCI`, the result in assay [1], in [2], in assay [3], in [4], in assay [9] and in assay [5] was inactive. For the same molecule, the result in assay [7] was inactive.

In the case of `COc1ccc(C)cc1N`, the outcome in assay [1], in [2], in assay [3], in assay [4], in assay [9] and in assay [5] was inactive. The outcome in assay [7] and in assay [8] was inactive.

In the case of `CCCCCCCCCCCCCO`, the AC50 was 34.3 µM (active) in [1] and 65.7 µM (active) in [5]. Moreover, the molecule was called inactive in assay [2], in assay [3], in assay [4], in assay [9], in [6] and in assay [7].

For `Cc1cc(NC(=O)C(=O)O)cc(C)c1Oc1ccc(O)c2c1CCC2`, the outcome in [1], in assay [2], in [3], in assay [4], in assay [9] and in assay [5] was inactive. Also, the molecule was called inactive in [7] and in assay [8].

For `COc1cc(/C=C/C(=O)CC(=O)/C=C/c2ccc(O)c(OC)c2)ccc1O`, the concentration at half-maximal activity (AC50) in [1] was 27.4 µM (active); in assay [4] it was 33.4 µM (active); in assay [7], 33.4 µM (active). Also, the result in assay [2], in assay [3], in assay [5] and in assay [6] was inactive.

For the molecule `CC1(C)NC(=O)NC1=O`, the molecule was called inactive in [1], in assay [2], in assay [3], in assay [4], in assay [9] and in assay [6]. The result in [7] and in assay [10] was inactive. In addition, in assay [5], the concentration at half-maximal activity (AC50) was 26.3 µM (active).

Take `Nc1ccccc1N`: the outcome in assay [1], in [2], in assay [3], in assay [9] and in [5] was inactive. Besides, the figures for the AC50 in assay [4] and in assay [7] were 34.8 µM (active) and 51.8 µM (active), respectively.

Take `NS(=O)(=O)c1cc2c(cc1Cl)NCNS2(=O)=O`: the molecule was called inactive in assay [1], in assay [2], in assay [3], in [5], in assay [6] and in assay [7]. Further, in [8], the outcome was inactive. In addition, the half-maximal activity concentration (AC50) in assay [4] was 4.41 µM (active).

As for `Cc1cccc([N+](=O)[O-])c1C`, the molecule was called inactive in assay [1], in assay [2], in assay [3], in assay [4], in [9] and in [7]. Also, in [8], the outcome was inactive. In addition, in assay [5], the AC50 was 44.3 µM (active).
